Experimental data: PubChem BioAssay; in the data active means activity above about 50%; inactive means the rest

Tests used:
[1] = target: Tumor necrosis factor receptor superfamily member 10B (Homo sapiens) (UniProt O14763); test: caspase-8 TRAIL sensitization, hit retest, confirmation, cell-based, NB7+caspase-8, with/without TRAIL, luminescence panel (AID 651596); settings: NB7 neuroblastoma + caspase-8, TRAIL sensitization, luminescence viability, with TRAIL, mean of runs, at 10 µM, stronger effect = higher value
[2] = as above; settings: NB7 neuroblastoma + caspase-8, without TRAIL, luminescence viability, without TRAIL, mean of runs, at 10 µM

Sequence of Tumor necrosis factor receptor superfamily member 10B (Homo sapiens) (O14763 whole entry, looked up): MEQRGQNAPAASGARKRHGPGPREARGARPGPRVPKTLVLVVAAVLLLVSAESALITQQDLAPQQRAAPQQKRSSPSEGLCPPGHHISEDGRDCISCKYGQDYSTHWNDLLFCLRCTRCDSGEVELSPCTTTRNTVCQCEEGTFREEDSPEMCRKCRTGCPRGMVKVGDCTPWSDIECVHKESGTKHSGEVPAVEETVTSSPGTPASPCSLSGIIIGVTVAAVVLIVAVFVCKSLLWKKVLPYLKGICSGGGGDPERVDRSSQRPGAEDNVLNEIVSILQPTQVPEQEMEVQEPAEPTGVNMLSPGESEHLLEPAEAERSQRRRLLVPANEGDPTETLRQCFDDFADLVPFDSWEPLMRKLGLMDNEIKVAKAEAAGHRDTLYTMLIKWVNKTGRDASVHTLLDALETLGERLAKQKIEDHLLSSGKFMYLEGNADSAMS

SMILES	activity [1] [%]	activity [2] [%]
CCOC(=O)C1CCN(C(=O)C2c3ccccc3C(=O)N(C)C2c2ccc(OC)cc2)CC1 (configuration not stated)	66.1	60.9
CCOC(=O)c1cn2nc(N3CCCCC3)ccc2n1	52.5	72.9
Nc1ccc(-c2cnc(-c3ccc(N)cc3)nc2)cc1	74.7	71.7
Cc1ccc(-c2cc3onc(-c4ccccc4)c3c(=O)n2C)cc1	75	72.3
Cc1ccccc1CS(=O)(=O)c1ncc(Cl)c(C(=O)Nc2ccc(F)cc2)n1	22.5	24.9
COc1cccc(C(=O)/C=C/Nc2cccc(O)c2)c1	86	71.5
CC(=O)Nc1cccc(-c2csc(Nc3ccc(C)cn3)n2)c1	49.5	30.4
Cc1ccc(-c2csc(NC(=O)CSc3nnc4c(n3)[nH]c3ccccc34)n2)cc1	42.5	24.3
CCOc1ccc(N2C(N)=NC(N)=NC2(C)C)cc1	67.3	82.9
O=C(N/N=C/c1ccccc1)c1ccc2c(c1)OCO2	61.2	56.1
COc1ccccc1N1CCN(c2ccc(-c3ccccc3)nn2)CC1	80.9	86.2
COc1cc(/C=C(/C#N)c2nc3ccccc3[nH]2)ccc1OCC(=O)Nc1ccccc1C	86	97.8
COc1ccc(C2C(C(=O)N3CCN(c4ccccc4F)CC3)c3ccccc3C(=O)N2C)cc1 (configuration not stated)	74.5	59
Cc1cccc(NC2=NC(C)(C)N=C(N)N2)c1	82.5	83.2
Cc1cccc(-c2cc3nc(-c4ccccc4)cc(=O)n3[nH]2)c1	50	55.2
O=C(Nc1ccc(-c2cn3ccsc3n2)cc1)C1CC1	75.1	70.2
